Screening data as filed in PubChem BioAssay.
HEK293 viab = cell viability loss counter-screen | HEK-293-SNCA-luc viability, GF-AFC fluorescence, 24 h | Potency, µM (series often up to 57.1 µM), without a hit: at the top dose activity change, negative = cytotoxicity, most hits filed as cytotoxic | 150,000 compounds, 0.12% hits | AID 1671193;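 note: potency is the fitted concentration of half-maximal effect; 0% = DMSO-treated cells and -100% = medium-only wells without cells; nearly all actives have a fitted effect of over 30% in size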
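HEK-293-SNCA-luc cells (1500/well) plated 24 h, then exposed 24 h to a dilution series; GF-AFC added 30 min at 37C, fluorescence 405/540 nm; normalised to medium-only and DMSO wells, Hill fit.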
IP6K1 inh = inhibitors of human IP6K1; IP6K1 kinase, ADP-Glo luminescence, 2 h; active compounds read low; activity change, % (series mostly up to about 58 µM); 140,000 compounds, 0.81% hits; in the data active = activity change below about -25%
Target sequence (Q92551 whole entry, looked up): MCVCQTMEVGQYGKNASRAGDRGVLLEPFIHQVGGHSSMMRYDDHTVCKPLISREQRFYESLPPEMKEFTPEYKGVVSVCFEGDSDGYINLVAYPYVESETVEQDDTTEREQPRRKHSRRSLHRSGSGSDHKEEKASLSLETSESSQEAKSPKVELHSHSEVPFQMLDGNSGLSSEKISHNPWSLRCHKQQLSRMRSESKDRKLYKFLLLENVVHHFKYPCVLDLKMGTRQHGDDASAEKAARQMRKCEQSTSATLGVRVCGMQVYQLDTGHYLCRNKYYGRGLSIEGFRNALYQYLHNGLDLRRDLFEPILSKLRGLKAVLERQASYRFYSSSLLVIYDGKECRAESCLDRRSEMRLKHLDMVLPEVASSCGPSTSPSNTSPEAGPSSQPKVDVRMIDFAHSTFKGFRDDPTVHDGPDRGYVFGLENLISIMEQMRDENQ
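ADP-Glo luminescence measures ADP made by human IP6K1 during a 2 h RT reaction with ATP/IP6 (mix at 1.3 mM/130 uM); top library doses 57.5 and 19.1 uM final.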
SNCA expr inhib = reduces expression of the alpha-synuclein gene; HEK-293 SNCA-luciferase knock-in, luminescence, 24 h; Potency, µM (highest dose often 57.2 µM), without a hit: at the top dose activity change, negative = inhibition, hits mostly inhibitors; 140,000 compounds, 0.17% hits; AID 1671194;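 note: potency is the fitted concentration of half-maximal effect; plate controls were DMSO cells for no effect and cell-free wells for full effect; nearly all actives have a fitted effect of over 45% in size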
GPT2 inh = blocks human glutamate pyruvate transaminase 2; Recombinant GPT2, coupled pyruvate oxidase/HRP Amplex Red fluorescence; Potency, µM (titrated, usually from 57.7 µM), for inactives: top-dose activity change, negative = inhibition, usual class: inhibitors; 100,000 compounds, 0.25% hits; AID 1671188; Q8TD30; note: potency is the fitted concentration of half-maximal effect; nearly all actives have a fitted effect of over 60% in size
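Recombinant GPT2 (10ng/uL) with 250uM a-KG and 2mM L-alanine, 30 min at room temperature, in HEPES pH 7.5 buffer. Pyruvate detected by pyruvate oxidase/HRP/Amplex Red fluorescence after 30 min in the dark; AOA (50uM) as positive control.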
The depositor's hits bear a star; ! = not confirmed by another sample; [ ] = remark or other dose. An excerpt weighted towards active compounds, which were near 1.1% of everything screened. Unless noted, calls come from the whole dose curve; as a rule, active = well fitted curve in the direction sought with a large enough effect; inconclusive = small, poorly fitted or top-dose-only effect, or another doubt; inactive = no such curve, though single readings can be large; an effect the other way counts as inactive or inconclusive. Unless noted, % is set by controls: 0 for no effect and ±100 for the full control effect.

How did Cc1oc(-c2ccccc2Cl)nc1CS(=O)CC(=O)N1CCN(c2cccc(C(F)(F)F)c2)CC1 (stereo unspecified) do in these assays?
HEK293 viab: inconclusive; IP6K1 inh: 11; SNCA expr inhib: 13µM*

Results for Fc1ccc(CN2CC[C@H](c3nc4ccc(C(F)(F)F)cc4[nH]3)C2)cc1F ?
HEK293 viab: 32µM*; IP6K1 inh: 10; SNCA expr inhib: 7.9µM*; GPT2 inh: inconclusive

What do the screens show for `Cc1nn2c(c1-c1ccccc1-c1ccccc1)N(CCC(C)C)CCC2`?
HEK293 viab: inconclusive; IP6K1 inh: -9; SNCA expr inhib: 1.1µM*; GPT2 inh: -15%[88.5 µM]

How did CN1C[C@H](NCc2ccc(C(F)(F)F)cc2)CCC[C@@H](C(=O)NC2CC2)CC1=O do in these assays?
HEK293 viab: 3%[87.6 µM]; IP6K1 inh: -6; SNCA expr inhib: 7%[87.6 µM]; GPT2 inh: inactive

Results for CC1(C)OC2=C(C(=O)c3ccccc3C2=O)[C@H](NCc2ccccc2)[C@H]1O ?
HEK293 viab: 14µM*; SNCA expr inhib: 12µM*; GPT2 inh: 14µM*

How did CN1C(=O)C2(CCN(C(=O)Cc3ccccc3Cl)C2)c2ccccc21 (stereo unspecified) do in these assays?
HEK293 viab: -7%; IP6K1 inh: 22; SNCA expr inhib: inconclusive; GPT2 inh: inactive

What do the screens show for `CC(C)N(C(=O)CSc1cn(CC(=O)N2CCCCCC2)c2ccccc12)C(C)C`?
HEK293 viab: -27%; IP6K1 inh: 0; SNCA expr inhib: inconclusive

What do the screens show for `C[C@@H]1CC[C@]2(C(=O)O)CC[C@]3(C)C(=CCC4[C@@]5(C)C[C@@H](O)[C@H](O)[C@@](C)(CO)C5CC[C@]43C)C2[C@H]1C` (stereo partly specified)?
HEK293 viab: -10%[23.9 µM]; IP6K1 inh: 24; GPT2 inh: -3%[27.3 µM]

What do the screens show for `Cc1ccc(NC(=O)C2(c3ccc4c(c3)OC(F)(F)O4)CC2)nc1-c1cccc(C(=O)O)c1`?
HEK293 viab: inconclusive; IP6K1 inh: -4; SNCA expr inhib: 0.076µM*; GPT2 inh: inactive

Results for COCCC(=O)N1CCCCCNC(=O)[C@@H]2CCC[C@@H]21 ?
HEK293 viab: 7%; IP6K1 inh: -2; SNCA expr inhib: 0%; GPT2 inh: -14%

What do the screens show for `COc1ccc(C(=O)N2CCC(C(NC(=O)c3ccccc3C)C(=O)NC(C)C(C)C)CC2)cc1` (stereo unspecified)?
HEK293 viab: 20µM*; IP6K1 inh: 10; SNCA expr inhib: -22%; GPT2 inh: -17%

How did CN1Cc2sccc2C(c2ccc(O)c(O)c2)C1 (stereo unspecified) do in these assays?
HEK293 viab: -18%; SNCA expr inhib: 14%; GPT2 inh: 4µM*

How did O=C(c1ccncc1)N1CCc2nc3cc(-c4ccccc4Cl)[nH]n3c(=O)c2C1 do in these assays?
HEK293 viab: -7%; IP6K1 inh: 5; SNCA expr inhib: 7.9µM*; GPT2 inh: inactive

Results for CC(C)c1ccc(CC(=O)N2CCCc3ncc(C(=O)Nc4cccnc4)cc32)cc1 ?
HEK293 viab: inconclusive; IP6K1 inh: -22; SNCA expr inhib: 1µM*; GPT2 inh: inactive

What do the screens show for `O=C([C@@H]1C[C@H](Oc2ccccc2)CN1C(=O)c1ccccn1)N1CCCC1`?
HEK293 viab: -9%; IP6K1 inh: 13; SNCA expr inhib: -7%; GPT2 inh: inactive

What do the screens show for `COCCCNC(=O)C(C)(C)Oc1nn(Cc2cccc(Cl)c2)c2ccccc12`?
HEK293 viab: inconclusive; IP6K1 inh: 0; SNCA expr inhib: 32µM*; GPT2 inh: -7%[88.5 µM]

Results for C=C[C@H]1[C@H](O[C@@H]2O[C@H](CO)[C@@H](O)[C@H](O)[C@H]2O)OC=C(C(=O)OC)[C@H]1C[C@@H]1c2cc(O)c(O)cc2CCN1C(C)=O ?
HEK293 viab: 18%[23.9 µM]; IP6K1 inh: -13; GPT2 inh: 3.2µM*

What do the screens show for `Cc1ccc(S(=O)(=O)N2CCN(C(=O)c3cc(-c4ccc(Br)cc4)n[nH]3)CC2)c(C)c1`?
HEK293 viab: 0%; IP6K1 inh: -1; SNCA expr inhib: 4%

What do the screens show for `CNC(=O)c1cc(-c2ccncc2)cc2c1OCCN2Cc1cccnc1`?
HEK293 viab: -7%[87.6 µM]; IP6K1 inh: -17; SNCA expr inhib: -10%[87.6 µM]; GPT2 inh: -7%[88.5 µM]

What do the screens show for `Cc1ccc(-n2c(C)cc(/C=C(\C#N)C(=O)Nc3ccc(C)c(C)c3)c2C)cc1`?
HEK293 viab: -5%; IP6K1 inh: -8; SNCA expr inhib: 15%

How did Cc1ccc(NC(=O)CN2CCN(C3CCCCC3)C(=O)C2=O)cc1 do in these assays?
HEK293 viab: 8%; IP6K1 inh: -15; SNCA expr inhib: -2%

Results for Cc1nn2c(c1-c1ccnn1C(C)C)N(Cc1cccc(C#N)c1)CCC2 ?
HEK293 viab: inconclusive; IP6K1 inh: 12; SNCA expr inhib: 2.8µM*; GPT2 inh: -6%[88.5 µM]

What do the screens show for `Cc1nn2c(c1-c1ccccc1C(N)=O)N(CCCc1ccccc1)CCC2`?
HEK293 viab: inconclusive; IP6K1 inh: 12; SNCA expr inhib: 1.4µM*; GPT2 inh: inactive

How did CCCc1nc(C)c2c(=O)[nH]c(-c3cc(S(=O)(=O)N4CCN(CC)CC4)ccc3OCC)nn12 do in these assays?
HEK293 viab: 27µM*!; IP6K1 inh: -13; SNCA expr inhib: inconclusive; GPT2 inh: inconclusive

Results for COc1cccc2c1C(=O)c1c(O)c3c(c(O)c1C2=O)C[C@@](O)(C(C)=O)C[C@H]3O[C@H]1C[C@H](N)[C@H](O)[C@H](C)O1 ?
HEK293 viab: inconclusive; SNCA expr inhib: 0.24µM*; GPT2 inh: inactive

How did O=C(CCC[C@H]1NC[C@@H]2CC1CN(Cc1ccccc1)C2)N1CCCCC1 do in these assays?
HEK293 viab: 3%; IP6K1 inh: 4; SNCA expr inhib: -18%; GPT2 inh: inactive

Results for Cn1c(=O)n(C)c2cc(N3CCOCC3)c(NS(=O)(=O)c3ccc(Cl)cc3)cc21 ?
HEK293 viab: 3%; IP6K1 inh: -13; SNCA expr inhib: 54%

What do the screens show for `COc1ccc(OC)c(NC(=O)CCn2cnnn2)c1`?
HEK293 viab: -6%; IP6K1 inh: 17; SNCA expr inhib: 0%

Results for CCOC(=O)c1ccc(N2C(=O)c3n[nH]c(-c4cccs4)c3C2c2cccc(OC)c2)cc1 (stereo unspecified) ?
HEK293 viab: -21%; IP6K1 inh: -2; SNCA expr inhib: 18µM*

How did CCCCN(CC)C(=O)Nc1ccc2c(c1)N(C)C(=O)c1ccccc1S2 do in these assays?
HEK293 viab: -6%; IP6K1 inh: 0; SNCA expr inhib: -13%

Results for CC(C(=O)NCc1ccccc1)N1Cc2ccccc2C1=O (stereo unspecified) ?
HEK293 viab: 3%; IP6K1 inh: 3; SNCA expr inhib: 0%
